# TDP1 cell CPT: qHTS for Inhibitors of human tyrosyl-DNA phosphodiesterase 1 (TDP1): qHTS in cells in presence of CPT. chicken DT40 Tdp1-/-;hTDP1 cells + 20 nM CPT, ATP luminescence, 48 h. Potency, µM (series often up to 46.2 µM), for inactives: at the top dose activity change, negative = growth inhibition, hits mostly inhibitors. actives 12% (n = 420,000). AID 686979, 2013; also: potency is read from the fitted curve at half-maximal effect; nearly all actives have a fitted effect of over 55% in size
#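 Cell growth measured by CellTiter-Glo luminescence after a minimum 48 h, 37 C compound exposure with 20 nM CPT in Tdp1-knockout DT40 cells stably expressing hTDP1, seeded 400/well; qHTS titration format.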
# DT40 TDP1 no CPT: qHTS for Inhibitors of human tyrosyl-DNA phosphodiesterase 1 (TDP1): qHTS in cells in absence of CPT; DT40 Tdp1-/- hTDP1 cells, no CPT, ATP luminescence, 48 h; Potency, µM (top dose mostly 46.2 µM), without a hit: at the highest dose activity change, negative = growth inhibition, usual class: inhibitors; actives 15% (n = 420,000); AID 686978, 2013; also: potency is read from the fitted curve at half-maximal effect; nearly all actives have a fitted effect of over 55% in size
#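 Compound effects on proliferation are scored in DT40 Tdp1-/-;hTDP1 cells in the absence of CPT. ATP levels (CellTiter-Glo luminescence) are recorded after a ≥48 hr, 37 °C incubation.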
# HT1080 IDH1KD tx: qHTS for induction of synthetic lethality in tumor cells producing 2HG: qHTS for the HT-1080-IDH1KD cell line. HT-1080 IDH1 knockdown viability, ATP luminescence, 48 h. Potency, µM (highest dose often 46.1 µM), for inactives: at the top dose activity, negative = toxicity, usual class: cytotoxic. actives 2% (n = 360,000);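 also: potency is read from the fitted curve at half-maximal effect; 0% = DMSO wells and -100% = cell-free medium wells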
#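 Using the IDH1-knockdown HT-1080 line run in the same batch and compound series as the NT line, viability after 48 h at 37 °C was determined by CellTiter-Glo luminescence and expressed as % activity.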
# HT1080NT lethal: qHTS for induction of synthetic lethality in tumor cells producing 2HG: qHTS for the HT-1080-NT fibrosarcoma cell line; AID 686970, 2013; actives 1.6% (n = 360,000); Potency, µM (titrated, usually from 46.1 µM), for the others: at the highest dose activity, negative = less viability, actives largely listed as cytotoxic; HT-1080-NT fibrosarcoma viability, CellTiter-Glo ATP luminescence, 48 h;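 also: NT is the 2HG producing partner of a matched IDH1 knockdown line; potency is read from the fitted curve at half-maximal effect; 0% = DMSO-treated cells and -100% = media-only wells without cells; nearly all actives have a fitted effect of over 55% in size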
#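 Toxicity toward the 2HG-producing NT line was scored as %Activity, normalised to DMSO and no-cell wells, from CellTiter-Glo luminescence after 48 hours' treatment.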
# IL1B secr inh: qHTS for Inhibitors of Inflammasome Signaling: IL-1-beta AlphaLISA Primary Screen | THP-1 LPS/ATP IL-1B secretion, AlphaLISA, 16 h; hits give low values | activity change, % at 57.5 µM | actives 4.7% (n = 360,000); in the data active = activity change below about -50%; inconclusive = mostly about -30% to -49%
#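 Secreted IL-1B measured by AlphaLISA bead assay after 16 h compound exposure of THP-1 cells; compounds (final up to 57.5 uM) added 1 h before LPS (250 ng/mL) and ATP (1.25 mM) stimulation; lower signal means less secretion.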
# An asterisk follows results filed as active; ? = inconclusive; nt = no result shown; [ ] = another dose, or the depositor's remark. This is a sample that favours compounds with a hit; in the whole collection about 19% have one here. Unless noted, calls follow the shape of the dose curve; as a rule, active = well fitted curve in the direction sought with a large enough effect; inconclusive = small, poorly fitted or top-dose-only effect, or another doubt; inactive = no such curve, though single readings can be large; an effect the other way counts as inactive or inconclusive. Unless noted, % is scaled to controls: 0 for no effect and ±100 for the full control effect.
SMILES,TDP1 cell CPT,DT40 TDP1 no CPT,HT1080 IDH1KD tx,HT1080NT lethal,IL1B secr inh
CCn1ccc2cc(S(=O)(=O)N3CCC(C(=O)NCc4ccc(OC(C)C)cc4)CC3)ccc21,?,-28%,nt,nt,nt
Cc1ccc(C)c(N2CCN(CCCNC(=O)c3nnc(Cc4ccc(F)cc4Cl)o3)CC2)c1,2.6µM*,4.6µM*,nt,nt,nt
Oc1ccc2ccccc2c1C=NC12CN3CCN(CN(C3)C1)C2,13µM*,?,-5%,-2%,25
CCOC(=O)Cn1nc(C)c(NC(=O)c2ccc(Br)o2)c1C,-16%,-7%,15%,26%,4
Cc1ccc(OCCNS(=O)(=O)c2ccc(Cl)cc2)cc1,-30%,-5%,3%,?,-16
Cc1cc(C(=O)CSc2nc3ccccc3[nH]2)c(C)n1C,?,?,14%,11%,-5
Cc1csc2c(N3CCN(C(=O)Nc4ccc(Cl)c(Cl)c4)CC3)ncnc12,?,21µM*,?,-25%,-78*
NC(=O)NC(=O)COC(=O)CNS(=O)(=O)c1ccc(F)c(F)c1F,2%,10%,22%,18%,-7
Cc1cc(Br)cn2c(Cc3ccccc3)c(-c3ccco3)nc12,?,?,?,?,-19
CCOC(=O)c1c(C)oc2nc(C)nc(NCc3ccccc3OC)c12,12µM*,15µM*,nt,nt,nt
O=C(NCc1cccs1)c1cccc2c(-c3cccnc3)coc12,?,-66%,-2%,-7%,?
CCC(=O)c1cc(F)c(N2CCN(S(=O)(=O)c3ccc(C)cc3)CC2)cc1C,?,21µM*,-2%,-19%,-9
COc1cccc(-c2nc(-c3ccccn3)no2)c1OC,23µM*,?,19%,12%,-11
CC(=O)c1ccc(NC(=O)Cn2c3ncccc3c(=O)n2-c2ccc(C)cc2)cc1,16µM*,16µM*,nt,nt,nt
COc1ccc(NC(=O)N(Cc2ccc(C)cc2)Cc2ccccn2)c(OC)c1,26µM*,?,-9%,-2%,14
CO/N=C\CC(=O)Nc1ccc(Oc2ccccc2)cc1,1.5µM*,1.3µM*,?,?,81
O=C(O)c1ccc(Nc2nc3ccccc3nc2NS(=O)(=O)c2ccc(F)cc2)cc1,?,?,-5%,-11%,5
O=C(C[C@H]1C/C=C\CC[C@H](Cc2ccc(F)cc2)C(=O)O[C@@H](c2ccccc2)CNC1=O)N[C@@H](CO)Cc1ccccc1,?,?,?,?,63
CC(C)C[C@@H]1NC(=O)[C@H](CCCN)NC(=O)[C@H](C(C)C)NC(=O)[C@@H]2CCCN2C(=O)[C@@H](Cc2ccccc2)NC(=O)[C@H](CC(C)C)NC(=O)[C@H](CCCN)NC(=O)[C@H](C(C)C)NC(=O)[C@@H]2CCCN2C(=O)[C@@H](Cc2ccccc2)NC1=O,0.41µM*,0.15µM*,nt,nt,nt
Cc1cc(NC(=O)CN(C)CC(=O)Nc2ccc(Cl)c(C(F)(F)F)c2)no1,15µM*,16µM*,-8%,-28%,-12
CC(C)n1cc(/C=C2\NC(=O)N(c3cccc(Cl)c3)C2=O)c2ccccc21,?,?,-26%,?,40
C[C@H](CO)N1C[C@H](C)[C@@H](CN(C)C(=O)Nc2ccc3c(c2)OCO3)Oc2ccc(NC(=O)NC3CCCCC3)cc2C1=O,-16%,-18%,21%,0%,7
CC1(C(=O)NC2CCCCCCC2)CC1(Cl)Cl (centres undefined),-23%,-16%,-9%,4%,-9
Cc1nc2c(-c3ccccc3)c(C)[nH]n2c(=O)c1Cc1ccc(C(C)C)cc1,2.6µM*,2.3µM*,nt,nt,nt

# Bioassay records (PubChem)
